The source of these data is PubChem BioAssay (NCATS).

Results filed as inconclusive are left out. A number with no mark means an inactive call. Calls of active or inactive are those of the source. Calls follow the shape of the dose curve; as a rule, active = well fitted inhibition curve with a large enough effect; inconclusive = small, poorly fitted or top-dose-only effect; inactive = no such curve, though single readings can be large or run the other way.
% is scaled to controls: 0 for no effect and ±100 for the full control effect; potency is read from the fitted curve at half-maximal effect.

Sequence of Calcium and integrin-binding protein 1 (Homo sapiens) (Q99828 whole entry, looked up): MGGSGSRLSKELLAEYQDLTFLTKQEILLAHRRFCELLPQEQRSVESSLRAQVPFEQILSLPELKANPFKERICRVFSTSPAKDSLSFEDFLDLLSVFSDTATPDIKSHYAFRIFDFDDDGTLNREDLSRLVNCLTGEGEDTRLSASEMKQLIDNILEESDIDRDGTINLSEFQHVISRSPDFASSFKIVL

The assay concerns the target Calcium and integrin-binding protein 1 (Homo sapiens) (UniProt Q99828). Put plainly: Confirmatory qHTS for Identification of Calcium Integrin Binding Protein 1 (CIB1) Competitor (AID 1508617). Also: nearly all actives have a fitted effect of over 65% in size. The conditions noted are these: CIB1 binding competition assay, biochemical qHTS; series mostly up to 114 µM; activity change, negative = inhibition: at the top concentration. The essentials:
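Compounds at up to 114 uM final met 1 uM GST-tagged CIB1 for 15 min at room temperature (HEPES pH 7.4, 5 mM CaCl2). FITC-labelled alphaIIb peptide, 100 nM, added; polarization read after 15 min more.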
With `Cc1ccsc1C1N=C(Nc2nc3ccccc3o2)NC2=C1C(=O)CCC2` (stereo not given), the “activity change, negative = inhibition” value was -15.2%.

Consider `CC(C)c1nc(Nc2nc3ccccc3o2)nc2c1CCCC2`, for which the “activity change, negative = inhibition” value was -13.5%. The same measure, in the same setting: in the case of `O=C1CCC2=C1C1(CCCC1)N=C(Nc1nc3ccccc3o1)N2` it was 2.61%; in that of `Oc1cccc2cc(C3CC3)cnc12`, 3.33%; in that of `O=C1CCCC2=C1C(c1ncccc1C(F)(F)F)N=C(Nc1nc3ccccc3o1)N2` (stereo not given), -16.4%.

With `O=C1CCCC2=C1C1(CCCOC1)N=C(Nc1nc3ccccc3o1)N2` (stereo not given), the “activity change, negative = inhibition” value was 1.87%.

Consider `CCOC(=O)c1[nH]c2c(c1C)C(=S)CC(c1ccco1)C2` (stereo not given), for which the Potency was 39.8 µM (active). For `CC1(C)N=C(Nc2nc3ccccc3o2)NC2=C1C(=O)CCC2`, the “activity change, negative = inhibition” value is 2.42%. As to `CCOc1ccc(CCNC(=O)c2ccc(N3N=C(C)CC3=O)cc2)cc1OCC`, the “activity change, negative = inhibition” value was -9.7%. As to `O=C(NC(c1ccco1)c1cc(Cl)c2cccnc2c1O)c1cccs1` (stereo not given), the “activity change, negative = inhibition” value is 17%. Turning to `O=C(Cc1ccc(Cl)c(Cl)c1)Nc1ccc([S+](=O)([O-])Nc2nnc(-c3ccccn3)s2)cc1`, the Potency is 35.5 µM (active). Turning to `CS(=O)(=O)c1ccc(C(=O)OCC(=O)N2CCC(Cc3ccccc3)CC2)cc1[N+](=O)[O-]`, the “activity change, negative = inhibition” value was -17.9%.

`O=C1CCCC2=C1C(c1cccnc1Br)N=C(Nc1nc3ccccc3o1)N2` (stereo not given): the “activity change, negative = inhibition” value was 7.16%. Still for that read-out and setting: in the case of `Cc1ccccc1NC(=O)CN1C(=O)N/C(=C\c2cn(-c3cccc(C(=O)O)c3)cn2)C1=O` it was -7.84%. With `O=C1CCCC2=C1C(c1ccn[nH]1)N=C(Nc1nc3ccccc3o1)N2` (stereo not given), the “activity change, negative = inhibition” value was -12.4%. For `COC(=O)c1ccc(O)c2ncc(-c3ccc(C(=O)NCCCN(C)C)cc3)cc12`, the “activity change, negative = inhibition” value is -8.91%.

In the case of `CCc1ccc(NC(=O)C(=O)NNC(=O)c2cccs2)cc1`, the “activity change, negative = inhibition” value is 9.89%. The same measure, in the same setting: to `O=C(Cc1ccccc1)NC(c1ccco1)c1cc(Cl)c2cccnc2c1O` (stereo not given) belongs 30.8%. Same read-out and setting: in the case of `NC(=O)c1cccc(-c2cnc3c(O)ccc(C(=O)O)c3c2)c1` it was -8.03%.

Consider `Cc1cnc(-c2ccccc2C(C)C)nc1NCc1ccc(-c2ccc(F)nc2)cc1`, for which the Potency was 112 µM (active). As to `COC(=O)c1ccc(O)c2ncc(-c3ccc(C(=O)N4CCNCC4)cc3)cc12`, the “activity change, negative = inhibition” value was 6.25%. For `CC(C)(C)OC(=O)CC(=O)NNC(=O)c1nc2ccccc2[nH]1`, the “activity change, negative = inhibition” value was -2.1%. With `Cc1cc(NS(=O)(=O)c2ccc(NC(=O)Cc3ccc(F)c(Cl)c3)cc2)no1`, the “activity change, negative = inhibition” value was -28.5%. With `Cc1ccc(C(=O)NC(c2ccco2)c2cc(Cl)c3cccnc3c2O)cc1` (stereo not given), the “activity change, negative = inhibition” value was 24.8%. With `CCOc1ccc(CCNC(C)=O)cc1OCC`, the “activity change, negative = inhibition” value was 11.5%. Turning to `O=C1CCCC2=C1C1(CCOCC1)N=C(Nc1nc3ccccc3o1)N2`, the “activity change, negative = inhibition” value was 4.17%. Still for that read-out and setting: in the case of `O=C(O)c1ccc(O)c2ncc(N3CCC(N4CCOCC4)C3)cc12` (stereo not given) it was 15.3%; in that of `CC1CCC2(C1)N=C(Nc1nc3ccccc3o1)NC1=C2C(=O)CCC1` (stereo not given), -4.34%. Still for that read-out and setting: to `O=C(c1ccc(-c2cc(O)c3ncccc3c2)cc1)N1CCNCC1` belongs -5.78%.

Take `C=CCNc1oc(-c2ccc(Cl)cc2)nc1C#N`: the Potency is 44.7 µM (active). For `CC(O)c1ccc(-c2ccc3ncnc(N4CCOCC4)c3c2)o1` (stereo not given), the “activity change, negative = inhibition” value was -3.99%. The same measure, in the same setting: to `O=[S+]([O-])(Nc1nccs1)c1ccc(NCc2cc(Cl)cc(Br)c2O)cc1` belongs -19.8%; to `Fc1ccc(NC(=S)Nc2nnc(-c3ccncc3)s2)cc1C(F)(F)F`, -13%. Still for that read-out and setting: in the case of `O=C1CCCC2=C1C(c1ccncc1)N=C(Nc1nc3ccccc3o1)N2` (stereo not given) it was 3.16%.

With `CN1CCN(c2ccc(-c3cc(O)c4ncccc4c3)cc2)CC1`, the “activity change, negative = inhibition” value is 4.19%. Consider `CN(CC(=O)Nc1ccc(N2CCOCC2)cc1)Cc1c(O)ccc2ccccc12`, for which the “activity change, negative = inhibition” value was 1.92%. `CSc1cc2c(s1)c1cnn(Cc3cccc(N)c3)c(=O)c1n2C`: the Potency was 39.8 µM (active).

As for `O=C(NCCCN1CCNCC1)c1cccc(-c2cc(O)c3ncccc3c2)c1`, the “activity change, negative = inhibition” value is -7.42%. On to `Oc1cccc2cc(N3CCCC3)cnc12`, for which the “activity change, negative = inhibition” value was -10.6%.

On to `NC(=O)C1CCN(c2nc(-c3ccccc3N)cs2)CC1`, for which the “activity change, negative = inhibition” value is -1.7%.
